Test results from PubChem BioAssay AID1851 (National Center for Advancing Translational Sciences (NCATS), 2009).
The whole screen tested about 16,000 compounds, of which about 5,700 (36%) were called active. Another 24% or so got no clear call; they are omitted. Calls follow the shape of the dose curve; as a rule, active = well fitted curve in the direction sought with a large enough effect; inconclusive = small, poorly fitted or top-dose-only effect, or effect the other way; inactive = no such curve, though single readings can be large or run the other way. This is one part of the list.

The compounds below were run against Cytochrome P450 1A2 (Homo sapiens) (UniProt P05177) (assay: Cytochrome panel assay with activity outcomes). Details: recombinant CYP, pro-luciferin dealkylation, luminescence, p450-cyp1a2; series mostly up to 57.1 µM; activity, negative = inhibition: at the top concentration.
% is scaled to controls: 0 for no effect and ±100 for the full control effect.

Chain of Cytochrome P450 1A2 (Homo sapiens) (P05177 whole entry, looked up): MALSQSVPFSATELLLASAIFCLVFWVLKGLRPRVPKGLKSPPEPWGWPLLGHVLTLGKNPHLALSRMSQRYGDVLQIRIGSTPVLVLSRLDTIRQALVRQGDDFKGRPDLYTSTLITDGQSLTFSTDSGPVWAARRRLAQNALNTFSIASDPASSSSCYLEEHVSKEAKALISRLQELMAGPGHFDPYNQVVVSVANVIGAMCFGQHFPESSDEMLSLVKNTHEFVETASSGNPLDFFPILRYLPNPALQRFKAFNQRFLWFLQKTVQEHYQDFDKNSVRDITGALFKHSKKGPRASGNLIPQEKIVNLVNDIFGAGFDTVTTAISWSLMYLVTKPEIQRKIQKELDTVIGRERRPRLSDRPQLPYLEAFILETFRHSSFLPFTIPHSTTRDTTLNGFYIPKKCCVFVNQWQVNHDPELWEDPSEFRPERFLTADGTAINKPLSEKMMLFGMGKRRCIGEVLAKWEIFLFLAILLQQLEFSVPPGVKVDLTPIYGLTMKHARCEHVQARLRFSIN

Structure (SMILES)	activity, negative = inhibition	AC50
COc1ccccc1-c1c(C(F)(F)F)oc2cc(OC(=O)c3cccc([N+](=O)[O-])c3C)ccc2c1=O	-23.6% (inactive)	
COC(=O)[C@@H]1C[C@H]1[C@@H](NC(=O)c1cc(C)nn1C)c1ccccc1		15.8 µM (active)
CCOC(=O)Cc1csc(NS(=O)(=O)c2ccccc2)n1	-16.9% (inactive)	
COC(=O)N1CCC2(CCN(Cc3cc(C(F)(F)F)cc(C(F)(F)F)c3)CC2)CC1	-19.2% (inactive)	
COc1ccc(-n2c(=O)c(-c3ccc(Cl)cc3)nc3cnc(N4CCOCC4)nc32)cc1		15.8 µM (active)
CCc1ccc(-c2cc(C(=O)NCc3ccco3)c3ccccc3n2)s1		3.55 µM (active)
CC1=C(C(=O)Nc2ccccc2)C(c2ccco2)NC(=S)N1 (centres undefined)	-11.4% (inactive)	
COc1ccc2c(=O)cc(-c3ccncc3)oc2c1OC		1.58 µM (active)
Cc1ccc(SCc2ccc(C(=O)Nc3cc([N+](=O)[O-])ccc3C)cc2)cc1	-14.8% (inactive)	
CO/N=C\[C@@H](C)[C@H](OCc1ccccc1)C(C)C	-4.31% [at 11.4 µM] (inactive)	
CCCCNC(=O)C1CC(=O)N(c2ccc(OC)cc2)C1c1ccc(OC)cc1 (centres undefined)	1.32% (inactive)	
COCCn1c(Cc2ccccc2)nnc1SCc1nc2ccccc2c(=O)[nH]1	-4.28% (inactive)	
CCNc1ncc2nc(-c3ccccc3)c(=O)n(CCOC)c2n1		3.16 µM (active)
Cc1ccc(-c2csc(NC(=S)NC(=O)/C=C/c3ccco3)n2)cc1		5.62 µM (active)
COc1ccccc1N(CC(=O)NCC1CCCO1)C(=O)CNS(=O)(=O)c1ccc(C)cc1 (centres undefined)	-5.27% (inactive)	
CO[C@@H]1COC(=O)[C@H](COCc2ccccc2)NC(=O)C/C=C\[C@@H](C)[C@H](OC)COC(=O)[C@H](COCc2ccccc2)NC(=O)C/C=C\[C@H]1C	-19.7% [at 11.4 µM] (inactive)	
CC(C)Cc1nnc(NC(=O)c2ccc([N+](=O)[O-])cc2)s1	-16.6% (inactive)	
CCN1C(=O)C(O)(CC(=O)/C=C/C=C/c2ccccc2)c2ccccc21 (centres undefined)		10 µM (active)
Cc1cc(C=O)c(C)n1-c1ccc(N2CCCCC2)c([N+](=O)[O-])c1		14.1 µM (active)
COc1ccc(Oc2nc3ccccc3nc2C(F)(F)F)cc1		1.12 µM (active)

Structure (SMILES)	activity, negative = inhibition	AC50
Nc1c(N=Nc2cccc(Cl)c2)c(=O)[nH]n1-c1ccccc1		2 µM (active)
Cc1ccccc1-n1cnc2cc(NCc3cccs3)ccc21		5.62 µM (active)
Cc1ccccc1-c1ccc2ncnc(N3CCNCC3)c2c1		3.16 µM (active)
COc1cnc(-c2ccccn2)nc1Oc1ccc(Cl)c2ccccc12		5.62 µM (active)
CCN(CC)c1nc(Nc2ccccc2)nc(Oc2ccc(C(=O)OC)cc2)n1		12.6 µM (active)
CC(C)C(NC(=O)OCc1ccccc1)C(=O)O (centres undefined)	-3.1% (inactive)	
Cc1cnc(CNc2ncncc2-c2ccccc2Cl)cn1		15.8 µM (active)
O=C(c1cc(C(F)(F)F)cc(C(F)(F)F)c1)N1CCC2(CCCN(Cc3nccs3)C2)CC1	9.76% (inactive)	
O=Nc1c(-c2c(O)[nH]c3ccccc23)[nH]c2ccccc12		0.0316 µM (active)
Cc1cc(NC(=O)c2ccccc2Cl)c(C(C)C)cc1O		3.55 µM (active)
O=C(c1cccc(C(F)(F)F)c1)N1CCC(O)(CS(=O)(=O)Cc2ccccc2)CC1	6.59% (inactive)	
Cc1ccc(-c2ccc(/C=N\NC(=O)c3cc4c(ccc5ccccc54)o3)o2)cc1[N+](=O)[O-]		22.4 µM (active)
c1ccc2cc(-c3cc(-c4cc(-c5ccc6ccccc6c5)on4)no3)ccc2c1		1.58 µM (active)
COc1cccc(C2=NOC(C(=O)NCc3ccccn3)C2)c1 (centres undefined)	-26.4% (inactive)	
Cc1noc(C)c1-c1nc(NCCN2CCOCC2)c2ccccc2n1		2.51 µM (active)
CCNc1ncc2nc(-c3ccc(F)cc3)c(=O)n(C[C@H]3CCCO3)c2n1		1.26 µM (active)
NS(=O)(=O)c1cc2c(cc1Cl)N[C@@H]([C@@H]1C[C@@H]3C=C[C@H]1C3)NS2(=O)=O	-19.7% (inactive)	
COc1cccc(-c2nc(N(C)Cc3ccco3)c3ccccc3n2)c1		0.316 µM (active)
CN(C)CCNC(=O)c1cc(Br)ccc1Cl		11.2 µM (active)
CCCCCCCCCCCC(=O)O[C@H](CC(=O)O)C[N+](C)(C)C	3.19% (inactive)	

Structure (SMILES)	activity, negative = inhibition	AC50
CN(C)C(=O)/N=N\C(=O)N(C)C	-4.71% (inactive)	
O=C(O)CC/C=C\CC[C@H]1[C@@H](N2CCCCC2)[C@@H](O)C[C@@H]1OCc1ccc(-c2ccccc2)cc1	0.717% (inactive)	
COc1cc(/C=C(/C#N)c2nc3ccccc3[nH]2)ccc1OCC(=O)Nc1ccccc1C		inactive
CCCCCCCCCCCCCCCCCCOC[C@@H](COP(=O)([O-])OCC[N+](C)(C)C)OC	7.62% (inactive)	
CCCCCn1c(=O)c(C(=O)c2ccccc2)nc2ccccc21		0.708 µM (active)
Cc1cccc(C)c1NC(=O)CSc1nc(C)c(CC(=O)c2ccc(Br)cc2)c(C)c1C#N	-4.64% (inactive)	
CC(C)CO/N=C1/[C@H]2O[C@@H]2[C@@H](O)[C@H]2[C@H]1CCn1c(=O)n(-c3ccccc3)c(=O)n12	-6.37% [at 11.4 µM] (inactive)	
CCOc1ccc(N(CC(=O)NCc2ccc(OC)cc2)S(=O)(=O)c2c(C)noc2C)cc1	-6.85% (inactive)	
O=C(CCN1C(=O)c2ccccc2C1=O)Oc1ccc2ccccc2c1		17.8 µM (active)
Clc1ccccc1C(Nc1cnccn1)Nc1cnccn1	-18% [at 2.29 µM] (inactive)	
O=C(O)[C@@H]1C[C@@H](C(=O)O)N1		31.6 µM (active)
CCC(C)C(NC(=O)OCc1ccccc1)C(=O)OCN1C(=O)c2ccccc2C1=O (centres undefined)	-13.3% (inactive)	
CCOC(=O)c1c(CC(C)C)csc1NC=O		0.224 µM (active)
COc1ccc(NC(=O)CSc2nnc(C3CC3)n2-c2ccccc2)cc1	-16.2% (inactive)	
COc1ccccc1CNc1cc(-c2cccc(NS(C)(=O)=O)c2)ncn1		15.8 µM (active)
c1ccc2c(Nc3ccncc3)nc(-c3ccc4c(c3)OCO4)nc2c1		1.26 µM (active)
Oc1ccc2ccccc2c1C=NCc1c(O)ccc2ccccc12		1.58 µM (active)
CCN(C(=O)CSc1nc2cc(C(=O)OC)ccc2c(=O)n1Cc1ccco1)c1cccc(C)c1		2.51 µM (active)
O=C(c1cnccn1)N1CCC[C@@]2(CCN(c3cccc(-c4ccccc4)c3)C2)C1		25.1 µM (active)
